# Assay results: PubChem BioAssay (NCATS)
# Results filed as inconclusive are left out. The source made the active and inactive calls. Unless noted, calls follow the shape of the dose curve; as a rule, active = well fitted curve in either direction with a large enough effect (not every such curve was filed as active); inconclusive = small, poorly fitted or top-dose-only effect, or another doubt; inactive = flat fitted curve, though single readings scatter.
# What was measured:
# [1] = target: Lysosomal acid glucosylceramidase (Homo sapiens) (UniProt P04062); assay: Glucocerebrosidase-p2 (AID 348; in the data active = potency below about 10 µM; also: potency is read from the fitted curve at half-maximal effect); conditions: purified GBA, blue fluorogenic substrate, 40 min
# Lysosomal acid glucosylceramidase (Homo sapiens), sequence (P04062 whole entry, looked up): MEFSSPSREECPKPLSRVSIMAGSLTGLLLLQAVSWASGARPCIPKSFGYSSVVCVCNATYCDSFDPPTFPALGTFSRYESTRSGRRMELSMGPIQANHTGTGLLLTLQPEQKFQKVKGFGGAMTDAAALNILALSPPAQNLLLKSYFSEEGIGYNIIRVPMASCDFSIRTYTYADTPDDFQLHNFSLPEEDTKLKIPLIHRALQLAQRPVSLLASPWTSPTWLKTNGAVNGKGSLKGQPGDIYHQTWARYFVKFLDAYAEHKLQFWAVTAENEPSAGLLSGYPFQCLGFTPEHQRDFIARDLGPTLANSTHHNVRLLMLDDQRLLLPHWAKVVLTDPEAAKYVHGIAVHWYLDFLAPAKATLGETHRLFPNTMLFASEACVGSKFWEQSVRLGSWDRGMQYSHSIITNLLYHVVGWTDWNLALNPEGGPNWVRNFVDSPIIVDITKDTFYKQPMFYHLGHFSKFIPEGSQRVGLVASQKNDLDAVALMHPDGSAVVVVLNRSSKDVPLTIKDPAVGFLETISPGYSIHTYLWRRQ
# Summary of the method: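 Compounds titrated from 0.6 nM upwards against 0.2 nM enzyme in pH 5.9 citric acid/KH2PO4, taurocholate, tween-20; blue fluorogenic substrate 80 uM, 40 min room temperature, stopped and read Ex 365/Em 440 for AC50.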
# [2] = AP1 Signaling Pathway (AID 357); conditions: ME-180 AP-1-bla reporter, EGF-induced, beta-lactamase ratio, 5 h; at 7.69 µM (top of the series) unless noted;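 also: ME-180 reporter cells stimulated with EGF at its EC50 level; % is scaled to controls: 0 for no effect and ±100 for the full control effect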
# Summary of the method: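 Cells are seeded overnight, exposed to compound titrations and an EC50 level of EGF for 5 hours at 37 °C, then loaded with CCF4 dye for 2.5 hours. Beta-lactamase activity under the AP-1 element is read as a blue/green ratio.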
# [3] = target: Cytochrome P450 1A2 (Homo sapiens) (UniProt P05177); assay: p450-cyp1a2 (AID 410; calls by dose curve; also: potency is read from the fitted curve at half-maximal effect;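 as to activity change, negative = inhibition: -100% = full effect of reference inhibitor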); conditions: recombinant CYP1A2, luciferin-ME demethylation, luminescence; series mostly up to 57 µM
# Cytochrome P450 1A2 (Homo sapiens), sequence (P05177 whole entry, looked up): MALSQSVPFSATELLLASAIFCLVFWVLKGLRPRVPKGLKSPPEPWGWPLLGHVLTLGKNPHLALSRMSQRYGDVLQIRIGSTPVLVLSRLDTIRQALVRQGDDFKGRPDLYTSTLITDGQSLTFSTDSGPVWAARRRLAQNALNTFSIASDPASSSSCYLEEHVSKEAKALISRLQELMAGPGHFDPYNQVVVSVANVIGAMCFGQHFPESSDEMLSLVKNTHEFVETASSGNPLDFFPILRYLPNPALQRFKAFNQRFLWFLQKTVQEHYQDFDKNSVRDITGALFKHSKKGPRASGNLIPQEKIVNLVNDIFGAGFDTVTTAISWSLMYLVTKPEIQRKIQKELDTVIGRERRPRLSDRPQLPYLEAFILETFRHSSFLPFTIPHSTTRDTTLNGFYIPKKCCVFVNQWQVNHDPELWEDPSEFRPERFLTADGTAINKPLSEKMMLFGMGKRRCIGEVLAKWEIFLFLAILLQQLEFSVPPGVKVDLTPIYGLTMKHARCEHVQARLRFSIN
# Summary of the method: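 Luminescent readout of luciferin formed from Luciferin-ME by human CYP1A2; data normalized against complete inhibition by 57 uM furafylline. Enzyme 20nM, substrate 100uM at Km, 100mM KPO4 buffer, 60 min reaction at room temperature.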
# [4] = Stat Signaling Pathway (AID 446); conditions: ME-180 SIE beta-lactamase reporter, IL-6 stimulated, 5 h; at 7.69 µM (top of the series) unless noted;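 also: ME-180 cervical cancer cells given 40 pM IL-6 alongside compound; SIE-controlled beta-lactamase reporter measured as 460/530 nm FRET emission ratio; % is scaled to controls: 0 for no effect and ±100 for the full control effect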
# Summary of the method: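 Reporter line: ME-180 cervical carcinoma, SIE-beta-lactamase. Treatment: compound with 40 pM IL-6, 5 hrs, 37 C, in low-serum OPTI-MEM with 10 mM HEPES pH 7.3. Detection: 460/530 nm fluorescence.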
# [5] = target: Glucocorticoid receptor (Homo sapiens) (UniProt P04150); assay: GR-GFP Redistribution (AID 450;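 active = compounds whose dose series gives a full or clear partial fitted curve of increased nuclear translocation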; also: potency is read from the fitted curve at half-maximal effect); conditions: U2OS GR-GFP nuclear translocation, laser cytometry, 2 h
# Glucocorticoid receptor (Homo sapiens), sequence (P04150 whole entry, looked up, the tested form may be a part): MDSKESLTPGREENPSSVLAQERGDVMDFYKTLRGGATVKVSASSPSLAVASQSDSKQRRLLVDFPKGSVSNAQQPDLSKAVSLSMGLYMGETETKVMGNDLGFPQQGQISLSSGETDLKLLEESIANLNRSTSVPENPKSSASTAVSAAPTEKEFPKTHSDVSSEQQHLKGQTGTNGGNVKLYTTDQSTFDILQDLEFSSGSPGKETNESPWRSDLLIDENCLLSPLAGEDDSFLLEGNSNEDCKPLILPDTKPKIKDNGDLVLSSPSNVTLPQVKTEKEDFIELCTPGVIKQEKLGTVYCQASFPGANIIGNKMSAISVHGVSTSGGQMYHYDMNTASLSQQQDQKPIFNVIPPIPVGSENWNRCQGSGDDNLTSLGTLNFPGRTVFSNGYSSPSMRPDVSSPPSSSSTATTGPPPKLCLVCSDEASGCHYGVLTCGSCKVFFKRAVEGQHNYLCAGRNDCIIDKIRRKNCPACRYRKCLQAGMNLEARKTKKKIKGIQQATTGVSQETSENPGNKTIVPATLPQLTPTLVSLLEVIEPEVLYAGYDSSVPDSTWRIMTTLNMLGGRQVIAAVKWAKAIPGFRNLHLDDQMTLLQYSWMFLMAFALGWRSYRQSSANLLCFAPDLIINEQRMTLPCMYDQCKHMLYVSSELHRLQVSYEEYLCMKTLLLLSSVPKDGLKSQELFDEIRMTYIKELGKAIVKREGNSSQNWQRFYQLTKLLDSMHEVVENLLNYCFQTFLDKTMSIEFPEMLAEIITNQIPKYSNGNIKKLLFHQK
# [6] = target: Glucocorticoid receptor (Homo sapiens) (UniProt P04150); assay: GR-EFC Redistribution (AID 451; calls by dose curve; also: potency is read from the fitted curve at half-maximal effect); conditions: CHO-K1 GR-EFC translocation, beta-gal luminescence, 2 h
# Summary of the method: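 CHO-K1 cells stably expressing nuclear-localized β-gal enzyme acceptor and GR fused C-terminally to the enzyme donor fragment; ligand-driven nuclear translocation restores β-gal by complementation. Compounds titrated up to 46 uM final, 2 h at 37 °C; luminescence read.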
# [7] = target: Mitogen-activated protein kinase 10 (Mus musculus) (UniProt Q61831); assay: JNK3 AlphaScreen Assay (AID 530); conditions: JNK3 lysate, c-Jun phosphorylation; series mostly up to 57.1 µM;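 also: kinase came from lysate of stimulated human HepG2 cells; signal reports phosphorylation of biotinylated GST-cJun 1-79 at Ser73 with 10 µM ATP; % is scaled to controls: 0 for no effect and ±100 for the full control effect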
# Summary of the method: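 Inhibitors reduce antibody binding to phosphorylated biotin-cJun, lowering AlphaScreen luminescence. Lysates from HepG2 cells pre-activated by IL-1beta plus TNF-alpha supplied JNK3; compounds were titrated.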
# [8] = target: Cytochrome P450 3A4 (Homo sapiens) (UniProt P08684); assay: qHTS Assay for Activators of Cytochrome P450 3A4 (AID 885; active = well fitted curve in the direction sought with a large enough effect; an effect the other way counts as inactive or inconclusive; also: nearly all actives have a fitted effect of over 65% in size); conditions: recombinant CYP3A4, Luciferin-PPXE luminescence, 60 min; series mostly up to 57.1 µM
# Cytochrome P450 3A4 (Homo sapiens), sequence (P08684 whole entry, looked up): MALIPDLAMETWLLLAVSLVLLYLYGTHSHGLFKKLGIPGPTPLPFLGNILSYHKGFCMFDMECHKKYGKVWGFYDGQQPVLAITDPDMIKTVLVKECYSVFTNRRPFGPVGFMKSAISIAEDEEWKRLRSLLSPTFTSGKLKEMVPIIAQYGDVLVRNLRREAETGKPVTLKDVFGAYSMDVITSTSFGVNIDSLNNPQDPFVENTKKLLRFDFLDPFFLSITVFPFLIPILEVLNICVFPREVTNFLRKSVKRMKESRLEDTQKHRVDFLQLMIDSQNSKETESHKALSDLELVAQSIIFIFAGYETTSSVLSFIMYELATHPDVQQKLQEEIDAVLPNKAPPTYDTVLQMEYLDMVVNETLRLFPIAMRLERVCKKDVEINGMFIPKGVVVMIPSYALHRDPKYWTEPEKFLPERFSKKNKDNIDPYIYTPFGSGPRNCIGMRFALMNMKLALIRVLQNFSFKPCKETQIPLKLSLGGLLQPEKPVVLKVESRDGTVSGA
# Summary of the method: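 Signal was normalized against complete inhibition by 57 uM ketoconazole. The reaction used 20nM CYP3A4 with 25uM Luciferin-PPXE, 10-min compound preincubation and a 60-min NADPH-supported step at RT.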
# [9] = Confirmation and Secondary Assay for Modulators of Hemoglobin Beta Chain Splicing at IVS2 654 locus (AID 910; active = well fitted curve in the direction sought with a large enough effect; an effect the other way counts as inactive or inconclusive;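 also: per-well total GFP intensity by laser scanning cytometry after 2-day treatment; % of control where 0% means no effect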); conditions: HeLa EGFP-654 splicing reporter, GFP fluorescence, 48 h; series mostly up to 38.3 µM
# Summary of the method: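 HeLa cells stably carrying EGFP interrupted by mutant beta-globin IVS2-654 intron (CMV-driven) were treated with compound for 2 days at 37C; corrected splicing was scored as total peak GFP intensity per well (488 nm excitation, 500-520 nm emission).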
# [10] = Confirmation and Secondary Assay for Modulators of Hemoglobin Beta Chain Splicing at IVS2 705 locus (AID 930; active = well fitted curve in the direction sought with a large enough effect; an effect the other way counts as inactive or inconclusive;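 also: HeLa cells stably expressing the EGFP-705 splicing reporter; GFP fluorescence per well restored by corrected splicing of the IVS2-705 intron in EGFP; % of control where 0% means no effect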); conditions: HeLa EGFP-705 splicing reporter, GFP fluorescence, 48 h; series mostly up to 38.3 µM
# Summary of the method: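 HeLa EGFP-705 reporter; 500 cells/well, o/n 37C 5% CO2; cpd 2 d; 488 ex/500-520 em laser scan; total peak GFP intensity/well. Ref: 500 nM […] antisense PNA.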
# [11] = qHTS Assay for Lipid Storage Modulators (AID 1519; calls by dose curve); conditions: Drosophila S3 cells, BODIPY lipid droplet/cell ratio, laser cytometry, cells loaded with oleic acid; for activity change, negative = inhibition: at 57.5 µM (top of the series)
# Summary of the method: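 Cells seeded at 5,000 per well were treated with compounds over a concentration series and loaded with oleic acid (400 uM, as added). Lipid droplet fluorescence (488 nm excitation, 500-530 nm channel) was read by laser-scanning cytometry and normalized to 20 uM Triacsin C.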
# [12] = target: Ubiquitin carboxyl-terminal hydrolase 1 (Homo sapiens) (UniProt O94782); assay: Inhibitors of USP1/UAF1: Pilot qHTS (AID 504865; active = well fitted curve in the direction sought with a large enough effect; an effect the other way counts as inactive or inconclusive;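 also: rhodamine fluorescence freed from ubiquitin-rhodamine substrate followed over time; top concentration of the series differs between compounds; % is scaled to controls: 0 for no effect and ±100 for the full control effect; nearly all actives have a fitted effect of over 35% in size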); conditions: purified USP1/UAF1, Ub-rhodamine cleavage fluorescence; series mostly up to 54.9 µM
# Ubiquitin carboxyl-terminal hydrolase 1 (Homo sapiens), sequence (O94782 whole entry, looked up): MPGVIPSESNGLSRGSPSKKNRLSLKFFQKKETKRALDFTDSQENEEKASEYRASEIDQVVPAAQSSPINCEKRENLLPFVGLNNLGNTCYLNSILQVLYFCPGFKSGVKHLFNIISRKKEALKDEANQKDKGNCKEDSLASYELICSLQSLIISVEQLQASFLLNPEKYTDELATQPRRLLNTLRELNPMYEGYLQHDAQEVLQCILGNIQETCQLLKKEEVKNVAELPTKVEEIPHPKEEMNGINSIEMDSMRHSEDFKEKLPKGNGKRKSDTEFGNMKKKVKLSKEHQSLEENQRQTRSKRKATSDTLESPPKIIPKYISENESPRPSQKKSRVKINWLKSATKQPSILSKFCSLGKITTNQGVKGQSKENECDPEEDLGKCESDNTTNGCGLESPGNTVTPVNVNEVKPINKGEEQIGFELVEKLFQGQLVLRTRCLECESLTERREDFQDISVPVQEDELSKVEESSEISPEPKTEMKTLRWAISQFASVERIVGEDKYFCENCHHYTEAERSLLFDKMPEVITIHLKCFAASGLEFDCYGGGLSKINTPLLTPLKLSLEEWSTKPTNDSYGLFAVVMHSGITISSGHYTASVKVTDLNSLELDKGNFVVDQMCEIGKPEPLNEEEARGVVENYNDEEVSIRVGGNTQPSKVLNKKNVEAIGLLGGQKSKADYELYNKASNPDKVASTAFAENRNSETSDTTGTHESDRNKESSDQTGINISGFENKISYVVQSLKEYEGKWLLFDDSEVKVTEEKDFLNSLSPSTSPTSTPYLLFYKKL
# Summary of the method: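 Deubiquitinase activity followed as kinetic rhodamine fluorescence release from 150 nM Ub-Rho. 1 nM USP1/UAF1 with compound, after 15 min room-temperature preincubation, in HEPES pH 7.8 buffer containing TCEP, EDTA, BSA and Tween-20.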
# [13] = Primary qHTS for small molecule stabilizers of the endoplasmic reticulum resident proteome: Secreted ER Calcium Modulated Protein (SERCaMP) assay (AID 1508630; active = well fitted curve in the direction sought with a large enough effect; an effect the other way counts as inactive or inconclusive; also: % is scaled to controls: 0 for no effect and ±100 for the full control effect); conditions: SH-SY5Y GLuc-SERCaMP (Gaussia luciferase released on ER calcium loss) secretion, thapsigargin, luminescence; series mostly up to 38.4 µM
# Summary of the method: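 GLuc-SERCaMP-expressing SH-SY5Y cells, pretreated 16 h with compound, are challenged with thapsigargin to empty ER calcium stores; after 4 h, coelenterazine is added directly to the medium and luminescence is imaged.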
# [14] = target: 3',5'-cyclic-AMP phosphodiesterase 4B (Homo sapiens) (UniProt Q07343); assay: qHTS Assay for Inhibitors of PDE-IV (AID 607; active = well fitted activation curve with a large enough effect in the main read-out, with a control signal flat, not every such curve was filed as active; also: % of control where 0% means no effect); conditions: HEK293 ACTOne CNG channel cells, membrane potential fluorescence; series mostly up to 22.9 µM
# 3',5'-cyclic-AMP phosphodiesterase 4B (Homo sapiens), sequence (Q07343 whole entry, looked up): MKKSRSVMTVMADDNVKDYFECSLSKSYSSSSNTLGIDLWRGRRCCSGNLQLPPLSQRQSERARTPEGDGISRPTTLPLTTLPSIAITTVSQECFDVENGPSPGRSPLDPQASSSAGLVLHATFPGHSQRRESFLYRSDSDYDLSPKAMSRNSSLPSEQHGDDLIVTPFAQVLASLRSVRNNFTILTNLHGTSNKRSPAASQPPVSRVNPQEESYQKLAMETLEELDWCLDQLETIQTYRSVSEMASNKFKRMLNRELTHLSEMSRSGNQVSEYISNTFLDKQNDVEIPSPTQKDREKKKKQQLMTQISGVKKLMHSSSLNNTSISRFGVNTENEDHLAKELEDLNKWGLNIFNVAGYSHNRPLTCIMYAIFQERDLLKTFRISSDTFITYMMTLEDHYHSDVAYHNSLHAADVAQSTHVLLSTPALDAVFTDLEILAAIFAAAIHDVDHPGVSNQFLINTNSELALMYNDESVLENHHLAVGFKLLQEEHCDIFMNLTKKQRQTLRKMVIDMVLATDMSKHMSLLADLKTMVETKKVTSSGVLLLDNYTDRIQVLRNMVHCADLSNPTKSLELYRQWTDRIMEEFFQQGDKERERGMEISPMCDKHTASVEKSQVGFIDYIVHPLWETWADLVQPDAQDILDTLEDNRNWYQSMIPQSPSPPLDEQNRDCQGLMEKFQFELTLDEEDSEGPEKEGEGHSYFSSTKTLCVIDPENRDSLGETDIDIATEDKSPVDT
# Summary of the method: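 Cell-based read-out of cAMP via a modified cyclic nucleotide-gated channel and membrane potential dye (535/590 nm) in HEK293 cells expressing PDE4 endogenously. Compounds tested up to 22.9 uM final; 100 uM RO 20-1724 reference.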
# [15] = target: Cytochrome P450 2C9 (Homo sapiens) (UniProt P11712); assay: qHTS Assay for Inhibitors and Substrates of Cytochrome P450 2C9 (AID 883; active = well fitted curve in the direction sought with a large enough effect; an effect the other way counts as inactive or inconclusive; also: potency is read from the fitted curve at half-maximal effect; nearly all actives have a fitted effect of over 60% in size); conditions: recombinant CYP2C9, luciferin-H luminescence, 60 min; series mostly up to 57.1 µM
# Cytochrome P450 2C9 (Homo sapiens), sequence (P11712 whole entry, looked up): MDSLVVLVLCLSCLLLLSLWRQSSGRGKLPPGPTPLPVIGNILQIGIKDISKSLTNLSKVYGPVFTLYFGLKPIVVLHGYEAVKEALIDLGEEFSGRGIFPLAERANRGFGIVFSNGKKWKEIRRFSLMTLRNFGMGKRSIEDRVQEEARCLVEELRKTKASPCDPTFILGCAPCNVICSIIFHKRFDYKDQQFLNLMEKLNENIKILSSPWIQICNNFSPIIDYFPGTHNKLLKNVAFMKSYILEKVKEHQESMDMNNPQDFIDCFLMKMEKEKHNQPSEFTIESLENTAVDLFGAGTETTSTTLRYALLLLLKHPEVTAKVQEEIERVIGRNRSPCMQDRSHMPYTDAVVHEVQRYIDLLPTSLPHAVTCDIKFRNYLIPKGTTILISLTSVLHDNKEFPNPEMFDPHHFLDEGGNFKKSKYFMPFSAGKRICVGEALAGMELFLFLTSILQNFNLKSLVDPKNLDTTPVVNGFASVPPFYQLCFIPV
# Summary of the method: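 Human CYP2C9 (10nM) hydroxylated Luciferin-H (100uM, at its KM) to luciferin in 25mM KPO4. Compound was preincubated 10 min at 37C, then NADPH regeneration started a 60 min reaction at 37C. Luminescence was read after detection reagent, normalized to 57uM sulphaphenazole.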
# [16] = target: Cytochrome P450 2C19 (Homo sapiens) (UniProt P33261); assay: qHTS Assay for Inhibitors and Substrates of Cytochrome P450 2C19 (AID 899; active = well fitted curve in the direction sought with a large enough effect; an effect the other way counts as inactive or inconclusive; also: potency is read from the fitted curve at half-maximal effect; nearly all actives have a fitted effect of over 60% in size); conditions: recombinant CYP2C19, luciferin-H EGE luminescence; series mostly up to 57.1 µM
# Cytochrome P450 2C19 (Homo sapiens), sequence (P33261 whole entry, looked up): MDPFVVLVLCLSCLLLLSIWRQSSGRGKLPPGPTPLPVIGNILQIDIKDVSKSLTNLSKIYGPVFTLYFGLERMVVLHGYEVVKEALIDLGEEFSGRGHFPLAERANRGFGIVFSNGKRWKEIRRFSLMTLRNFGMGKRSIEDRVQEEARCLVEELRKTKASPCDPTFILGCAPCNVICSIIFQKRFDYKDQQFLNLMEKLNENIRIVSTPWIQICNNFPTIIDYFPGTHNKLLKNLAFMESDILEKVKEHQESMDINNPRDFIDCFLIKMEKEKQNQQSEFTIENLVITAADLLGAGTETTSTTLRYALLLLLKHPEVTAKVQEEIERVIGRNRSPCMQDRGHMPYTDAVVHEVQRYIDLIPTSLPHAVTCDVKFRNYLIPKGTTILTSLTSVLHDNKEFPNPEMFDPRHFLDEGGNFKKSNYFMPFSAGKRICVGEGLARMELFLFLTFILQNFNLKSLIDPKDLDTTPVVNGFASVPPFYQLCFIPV
# Summary of the method: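 Human CYP2C19 (5nM) with Luciferin-H EGE at 10uM (its KM) in 50mM KPO4 was preincubated with compound for 10 min at 37C. NADPH regeneration started a 60 min 37C reaction. Luciferin was read by luminescence, normalized to 57uM ketoconazole.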
# [17] = measured here: cell count channel max response
# [18] = measured here: lipid channel max response
Structure (SMILES),Potency [1],"activity change, negative = inhibition [2]",Potency [3],"activity, negative = inhibition [4]",Potency [5],Potency [6],Potency [7],Potency [8],Potency [9],outcome [10],"activity change, negative = inhibition [11]","max response [11, 17]","max response [11, 18]",Potency [12],outcome [13],Potency [14],Potency [15],Potency [16]
COc1ccccc1CNc1nc(-c2ccccc2CN(C)C)nc2ccccc12,> 11.4 µM (inactive),16.7% (inactive),0.794 µM (active),-12.4% (inactive),> 46 µM (inactive),> 46 µM (inactive),inactive,inactive,inactive,inactive,3.53% (inactive),-19.9%,-15.9%,inactive,inactive,–,–,–
COCC(=O)N1CCC2(CC1)CCN(c1cccc(-c3ccccc3)c1)CC2,> 11.4 µM (inactive),-4.83% (inactive),5.01 µM (active),-8.32% (inactive),–,> 46 µM (inactive),inactive,–,–,–,-0.758% (inactive),-9.9%,-7.13%,–,inactive,inactive,–,–
CC(C)CN1CCC2(CC1)CCN(C(=O)c1cc(C(F)(F)F)cc(C(F)(F)F)c1)CC2,> 11.4 µM (inactive),3.4% (inactive),inactive,0.414% (inactive),–,> 46 µM (inactive),inactive,–,–,–,-2.84% (inactive),-18.2%,-17.3%,–,inactive,inactive,–,–
O=C(c1cccc(F)c1)N1CCC2(CCCN(Cc3ccccc3)C2)CC1,> 11.4 µM (inactive),1.11% (inactive),inactive,-5.98% (inactive),–,> 46 µM (inactive),inactive,–,–,–,-8.15% (inactive),20.2%,12%,–,inactive,inactive,–,–
O=C(c1cccc(F)c1)N1CCC2(CCN(Cc3ccncc3)CC2)CC1,> 11.4 µM (inactive),-25.9% (inactive),12.6 µM (active),-0.6% (inactive),–,> 46 µM (inactive),inactive,inactive,–,–,2.27% (inactive),4.86%,11.8%,–,inactive,inactive,2.51 µM (active),–
Cn1cccc1C(=O)N1CCC2(CC1)CN(c1ccncc1)C2,> 11.4 µM (inactive),-6.05% (inactive),inactive,-3.69% (inactive),–,> 46 µM (inactive),inactive,–,–,–,2.57% (inactive),0.464%,4.51%,–,inactive,inactive,5.01 µM (active),1.26 µM (active)
